Experimental data: PubChem BioAssay (NCATS)
Results filed as inconclusive are left out. Entries that show only a call come without a potency. A number with no mark means an inactive call. Active and inactive are the calls of the source. Calls come from the whole dose curve; as a rule, active = well fitted curve in the direction sought with a large enough effect; inconclusive = small, poorly fitted or top-dose-only effect, or another doubt; inactive = no such curve, though single readings can be large; an effect the other way counts as inactive or inconclusive.

Assays:
[1] = target: Rap guanine nucleotide exchange factor 3 (Homo sapiens) (UniProt O95398); assay: Confirmatory qHTS for antagonist of cAMP-regulated guanine nucleotide exchange factor 3 (EPAC1) (AID 1645880); details: EPAC1 Rap1B-BODIPY-GDP exchange, fluorescence; activity, negative = inhibition: at 115 µM (top of the series); note: nearly all actives have a fitted effect of over 55% in size; note: potency is the fitted concentration of half-maximal effect
Sequence of Rap guanine nucleotide exchange factor 3 (Homo sapiens) (O95398 whole entry, looked up): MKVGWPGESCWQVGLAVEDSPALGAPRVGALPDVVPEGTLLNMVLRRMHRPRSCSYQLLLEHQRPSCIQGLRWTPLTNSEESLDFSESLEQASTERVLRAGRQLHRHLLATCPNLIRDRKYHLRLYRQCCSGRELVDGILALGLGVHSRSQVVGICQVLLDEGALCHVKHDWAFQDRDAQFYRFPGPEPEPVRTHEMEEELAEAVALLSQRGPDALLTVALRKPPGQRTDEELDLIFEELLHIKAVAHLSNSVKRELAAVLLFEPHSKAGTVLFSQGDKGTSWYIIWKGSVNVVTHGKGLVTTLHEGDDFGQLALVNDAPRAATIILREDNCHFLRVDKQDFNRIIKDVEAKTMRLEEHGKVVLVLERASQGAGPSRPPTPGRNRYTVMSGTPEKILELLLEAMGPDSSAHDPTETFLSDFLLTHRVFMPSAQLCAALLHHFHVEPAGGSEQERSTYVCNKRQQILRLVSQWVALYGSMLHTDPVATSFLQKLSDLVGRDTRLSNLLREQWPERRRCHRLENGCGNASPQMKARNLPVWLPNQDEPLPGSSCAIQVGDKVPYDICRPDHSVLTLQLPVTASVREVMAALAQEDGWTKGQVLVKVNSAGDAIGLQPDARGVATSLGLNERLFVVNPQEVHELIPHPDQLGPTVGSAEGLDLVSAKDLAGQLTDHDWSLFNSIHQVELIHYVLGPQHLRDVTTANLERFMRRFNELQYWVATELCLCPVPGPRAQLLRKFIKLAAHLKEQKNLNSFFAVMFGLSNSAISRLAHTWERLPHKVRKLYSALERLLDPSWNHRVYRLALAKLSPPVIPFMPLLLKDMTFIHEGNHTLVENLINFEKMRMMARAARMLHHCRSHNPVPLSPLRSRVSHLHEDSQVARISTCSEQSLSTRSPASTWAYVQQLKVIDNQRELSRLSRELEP
Method in brief: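 Released BODIPY-GDP fluoresces less than Rap1-bound BODIPY-GDP; the signal is followed at 480/540 nm at 5-min intervals over 30 min, after 5 min at room temperature. Reactions contain 100 nM EPAC1, 250 nM RAP1B-BODIPY-GDP and 50 uM GDP; results are normalized to ATA and DMSO.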

[2] = target: Rap guanine nucleotide exchange factor 3 (Homo sapiens) (UniProt O95398); assay: Confirmatory qHTS for agonist of cAMP-regulated guanine nucleotide exchange factor 3 (EPAC1) (AID 1645881); details: EPAC1 Rap1B BODIPY-GDP exchange fluorescence; series mostly up to 154 µM;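 note: EPAC1 catalysed release of BODIPY-GDP from Rap1B seen as fluorescence loss; nearly all actives have a fitted effect of over 75% in size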
[3] = target: Rap guanine nucleotide exchange factor 4 (Homo sapiens) (UniProt Q8WZA2); assay: Confirmatory qHTS for agonist of cAMP-regulated guanine nucleotide exchange factor 4 (EPAC2) (AID 1645884); details: EPAC2 GEF activity, Rap1B-BODIPY-GDP fluorescence; series mostly up to 154 µM;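 note: nucleotide exchange releases bodipy-GDP from Rap1 and this lowers its fluorescence; nearly all actives have a fitted effect of over 65% in size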
Sequence of Rap guanine nucleotide exchange factor 4 (Homo sapiens) (Q8WZA2 whole entry, looked up): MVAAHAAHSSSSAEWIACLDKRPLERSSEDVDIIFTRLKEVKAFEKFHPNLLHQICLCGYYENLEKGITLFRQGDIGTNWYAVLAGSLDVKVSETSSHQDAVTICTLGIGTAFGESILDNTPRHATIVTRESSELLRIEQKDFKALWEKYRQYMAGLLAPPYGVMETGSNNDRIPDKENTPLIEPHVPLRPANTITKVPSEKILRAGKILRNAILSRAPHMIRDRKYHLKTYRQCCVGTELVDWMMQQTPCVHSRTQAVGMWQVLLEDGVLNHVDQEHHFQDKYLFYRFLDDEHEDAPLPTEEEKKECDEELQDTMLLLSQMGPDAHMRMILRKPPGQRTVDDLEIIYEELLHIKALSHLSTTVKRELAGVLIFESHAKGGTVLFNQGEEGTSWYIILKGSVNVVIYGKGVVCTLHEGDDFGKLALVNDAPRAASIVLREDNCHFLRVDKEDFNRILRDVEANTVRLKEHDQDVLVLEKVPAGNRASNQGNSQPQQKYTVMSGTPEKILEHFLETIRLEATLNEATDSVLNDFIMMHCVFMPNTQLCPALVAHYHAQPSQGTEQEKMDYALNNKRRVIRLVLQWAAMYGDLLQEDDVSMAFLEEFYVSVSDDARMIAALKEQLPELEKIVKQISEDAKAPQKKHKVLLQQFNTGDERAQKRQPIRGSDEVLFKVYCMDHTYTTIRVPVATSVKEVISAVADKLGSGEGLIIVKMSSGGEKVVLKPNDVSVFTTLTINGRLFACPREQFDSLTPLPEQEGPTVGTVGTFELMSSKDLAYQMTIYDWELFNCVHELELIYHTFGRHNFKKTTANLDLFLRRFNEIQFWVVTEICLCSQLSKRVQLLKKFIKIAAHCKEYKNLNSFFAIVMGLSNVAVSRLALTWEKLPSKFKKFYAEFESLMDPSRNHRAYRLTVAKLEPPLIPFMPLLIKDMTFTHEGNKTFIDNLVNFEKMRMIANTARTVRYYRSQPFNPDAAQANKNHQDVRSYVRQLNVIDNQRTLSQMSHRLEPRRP

[4] = target: Rap guanine nucleotide exchange factor 3 (Homo sapiens) (UniProt O95398); assay: Counterscreen qHTS for antagonist of cAMP-regulated guanine nucleotide exchange factor 3 (EPAC1) (AID 1645888); details: Rap1B-BODIPY-GDP nucleotide exchange, fluorescence; series mostly up to 154 µM
Method in brief: (§1)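 Rap1B-BODIPY-GDP 250 nM + GDP 50 uM; cpds 7-pt, final 9.74 nM–152 uM (activator mode) or from 7.32 nM upwards (inhibitor mode); RT; FI 480/540 nm at 5 and 30 min, then ± cAMP, reread.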

[5] = target: Rap guanine nucleotide exchange factor 3 (Homo sapiens) (UniProt O95398); assay: Counterscreen qHTS for agonist of cAMP-regulated guanine nucleotide exchange factor 3 (EPAC1) (AID 1645889); details: EPAC1 Rap1B-BODIPY-GDP exchange, fluorescence; series mostly up to 154 µM; note: nearly all actives have a fitted effect of over 40% in size; note: potency is the fitted concentration of half-maximal effect
Method in brief: as §1

Structure (SMILES) | Potency [1] | Potency [2] | Potency [3] | Potency [4] | Potency [5] | activation [3] | activity change, negative = inhibition [4] | activation [5]
O=C(C1CC1)N1c2ccccc2Sc2ccccc21 | inactive | inactive | inactive | inactive | inactive | – | – | –
O=[N+]([O-])c1cc(/C=N/O)ccc1Oc1ccccc1Cl | inactive | inactive | inactive | inactive | inactive | – | – | –
CCN(CC(=O)Nc1ccc(NC(C)=O)cc1)C(=O)C1(c2ccc(Cl)cc2)CCC1 | inactive | inactive | inactive | inactive | inactive | – | – | –
CC1(C(=O)NS(=O)(=O)c2cccc(Cl)c2)CCN1C(=O)C1(c2ccc(Cl)cc2)CCC1 (stereo not given) | 11.2 µM (active) | inactive | – | – | – | 6.65% [at 17.1 µM, percent relative to cAMP agonist control] | -18.6% [at 30.8 µM] | 5.49% [at 30.8 µM]
COc1ccc(N=C2NC(=O)S/C2=C\c2ccc(N(C)C)cc2)cc1 | inactive | inactive | inactive | inactive | inactive | – | – | –
COCCn1c(SCc2ccccc2F)nc2ccccc2c1=O | inactive | inactive | – | – | – | 4.59% [at 17.1 µM, percent relative to cAMP agonist control] | -6.24% [at 30.8 µM] | 12.3% [at 30.8 µM]
O=C(N/N=C/c1ccccc1O)c1ccc2c(c1)OCO2 | inactive | inactive | inactive | inactive | inactive | – | – | –
CNC(=O)CSc1nc2ccccc2c(=O)n1-c1cc(OC)ccc1OC | inactive | inactive | – | – | – | -3% [at 17.1 µM, percent relative to cAMP agonist control] | -17.1% [at 30.8 µM] | 5.72% [at 30.8 µM]
O=C(O)c1ccccc1NS(=O)(=O)c1ccc(N/N=C/c2cccc(O)c2O)c([N+](=O)[O-])c1 | 9.53 µM (active) | inactive | inactive | inactive | inactive | – | – | –
COc1ccc(/C=C2/SC(=S)N(NS(=O)(=O)c3ccc(C)cc3)C2=O)cc1 | 47.8 µM (active) | inactive | inactive | inactive | inactive | – | – | –
COc1ccc(-c2csc(NC(=O)c3ccc(C(C)(C)C)cc3)c2C(=O)O)cc1 | 37.9 µM (active) | inactive | inactive | inactive | inactive | – | – | –
O=C(c1ccc(-c2ccccc2Cl)o1)N1CCC1 | inactive | inactive | – | – | – | 0.137% [at 17.1 µM, percent relative to cAMP agonist control] | -16.6% [at 30.8 µM] | 3.77% [at 30.8 µM]
CCCCOc1ccc(/C=C/C(=O)OCC(=O)NC(=O)NCC(C)C)cc1OCC | inactive | inactive | inactive | inactive | inactive | – | – | –
CS(=O)(=O)c1ccc2c(c1)SC1=NC(=O)/C(=C/c3ccco3)C(=N)N12 | 12 µM (active) | inactive | inactive | inactive | inactive | – | – | –
COc1ccc(C2CC(=O)c3ccccc3O2)cc1 (stereo not given) | inactive | inactive | inactive | inactive | inactive | – | – | –
CSCCC(NS(=O)(=O)c1ccc2c(c1)oc(=O)n2C)C(=O)NC1CCCCC1 (stereo not given) | inactive | inactive | inactive | inactive | inactive | – | – | –
Cc1cc2ccccc2cc1C(=O)c1ccccc1 | inactive | inactive | – | – | – | 3.89% [at 17.1 µM, percent relative to cAMP agonist control] | -19.3% [at 30.8 µM] | 5.51% [at 30.8 µM]
O=C1C(=Cc2ccccc2Cl)CCc2ccccc21 | inactive | inactive | inactive | inactive | inactive | – | – | –
COc1cc(SC)ccc1C(=O)Nc1c(C)cccc1C | inactive | inactive | – | – | – | -7.76% [at 17.1 µM, percent relative to cAMP agonist control] | -15.6% [at 30.8 µM] | 6.15% [at 30.8 µM]
COC(=O)C1=CN(Cc2cccs2)C=C(C(=O)OC)C1c1cccc(Cl)c1 | inactive | inactive | – | – | – | 2.31% [at 17.1 µM, percent relative to cAMP agonist control] | -4.15% [at 30.8 µM] | 24.6% [at 30.8 µM]
Cc1ccc(-c2ccccc2C2=CC(=O)CC(C)(C)C2=O)cc1 | inactive | inactive | – | – | – | -2.04% [at 17.1 µM, percent relative to cAMP agonist control] | 11.7% [at 30.8 µM] | 11.7% [at 30.8 µM]

Structure (SMILES) | Potency [1] | Potency [2] | Potency [3] | Potency [4] | Potency [5] | activation [3] | activity change, negative = inhibition [4] | activation [5]
Cc1nc(N(C)C)c2sc(=S)n(Cc3ccccc3)c2n1 | inactive | inactive | – | – | – | 11.2% [at 17.1 µM, percent relative to cAMP agonist control] | -16.2% [at 30.8 µM] | 9.98% [at 30.8 µM]
O=C(O)c1ccccc1-c1ccccc1C(=O)Nc1ccc2c(c1)oc(=O)c1ccccc12 | 75.7 µM (active) | inactive | inactive | inactive | inactive | – | – | –
OC[C@@H]1[C@@H](c2ccc(F)cc2)C(c2cccc(Cl)c2)=NN1c1ccccc1 | inactive | inactive | inactive | inactive | 12.6 µM (active) | – | – | –
CCC1SC2=NC(C)=C(C(=O)OC)C(c3cccs3)N2C1=O (stereo not given) | inactive | inactive | – | – | – | -2.13% [at 17.1 µM, percent relative to cAMP agonist control] | -9.77% [at 30.8 µM] | 5.87% [at 30.8 µM]
CC1(C)c2ccccc2N(CC(N)=O)C12C=Cc1ccccc1O2 (stereo not given) | inactive | inactive | – | – | – | -0.49% [at 17.1 µM, percent relative to cAMP agonist control] | 6.74% [at 30.8 µM] | 10.1% [at 30.8 µM]
Cc1ccc(C(C)C)c(OCc2ccc(C(=O)N/N=C/c3ccc(O)c(O)c3)cc2)c1 | 33.8 µM (active) | inactive | inactive | inactive | inactive | – | – | –
O=C(O)C1=CC[C@@H](c2ccc(Cl)cc2)N(S(=O)(=O)c2ccc(Cl)cc2)[C@H]1c1ccc(Br)cc1 | 75.7 µM (active) | inactive | inactive | inactive | inactive | – | – | –
Cc1ccc(C(=O)NCCCNC(=O)c2ccc(Cl)cc2)cn1 | inactive | inactive | inactive | inactive | inactive | – | – | –
CCOC(=O)c1[nH]c2ccc(OCC)cc2c1NC(=O)CN1CCN(c2ccccn2)CC1 | inactive | inactive | inactive | inactive | inactive | – | – | –
CCCN(CC1CC1)c1cc2c(c3c1ccn3C)C1CCC2C1 (stereo not given) | inactive | inactive | inactive | inactive | inactive | – | – | –
Cc1cc(C)c2sc(N(CCCN(C)C)C(=O)c3ccc(S(=O)(=O)N(C)C4CCCCC4)cc3)nc2c1 | inactive | inactive | inactive | inactive | inactive | – | – | –
O=C(O)CN1C(=O)/C(=C\c2cc(Br)ccc2OCc2ccc([N+](=O)[O-])cc2)SC1=S | 30.1 µM (active) | inactive | inactive | inactive | inactive | – | – | –
Cc1ccc(C)c(Cn2cnc3ccccc3c2=O)c1 | inactive | inactive | inactive | inactive | inactive | – | – | –
COc1cccc(-c2nc(CS(=O)(=O)CC(=O)N3CCN(C)CC3)c(C)o2)c1 | inactive | inactive | inactive | inactive | inactive | – | – | –
O=C(CS(=O)(=O)c1ccccc1)c1cc2cc(F)ccc2oc1=O | 75.7 µM (active) | inactive | inactive | inactive | inactive | – | – | –
CCOc1ccc(C(=O)Nc2c(C(=O)Nc3ccccc3F)oc3ccccc23)cc1OCC | inactive | inactive | inactive | inactive | inactive | – | – | –
CC(C(=O)Nc1ccc(O)c(C(=O)O)c1)N1C(=O)/C(=C/c2cccs2)SC1=S (stereo not given) | 37.9 µM (active) | inactive | inactive | inactive | inactive | – | – | –
Cc1ccc(S(=O)(=O)N2[C@@H](c3ccc(F)cc3)C(C(=O)O)=CC[C@H]2c2ccc(C(C)C)cc2)cc1 | 75.7 µM (active) | inactive | inactive | inactive | inactive | – | – | –
CCCS(=O)(=O)NC(=O)C1(C)CCN(C(=O)c2cccc(OC(F)(F)F)c2)C1 (stereo not given) | inactive | inactive | inactive | inactive | inactive | – | – | –
Cc1cc(/C=C2\SC(=S)NC2=O)c(C)n1-c1ccc(O)cc1 | 84.9 µM (active) | inactive | inactive | inactive | inactive | – | – | –
CC(=O)CCc1oc2ccccc2c1-c1ccccc1 | inactive | inactive | – | – | – | 6.69% [at 17.1 µM, percent relative to cAMP agonist control] | -10.9% [at 30.8 µM] | -0.404% [at 30.8 µM]
